Measurements taken from PubChem BioAssay.
Active and inactive are the calls of the source. Unless noted, the rule behind the calls is not given here.

Columns and labels:
[1] = compound effects on lung adenocarcinoma cell viability – A549, calcein-AM fluorescence, 48 h, basal, profiling panel (AID 1162); settings: higher = more signal; note: test concentration not given here
[2] = compound effects on differentiated 3T3-L1 adipocyte viability – cell-based, 3T3-L1 adipocytes, calcein-AM fluorescence, 48 h, basal, profiling panel (AID 1163); settings: 3T3-L1 adipocytes viability, higher = more signal; note: test concentration not given here
[3] = compound effects on hepatocellular carcinoma cell viability – HepG2, calcein-AM fluorescence, 48 h, basal, profiling panel (AID 1164); settings: higher = more signal; note: test concentration not given here
[4] = compound effects on multiple myeloma cell viability – MM1S, calcein-AM fluorescence, 48 h, basal, profiling panel (AID 1165); settings: higher = more signal;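 note: viability of MM1S multiple myeloma cells under basal unstimulated conditions; test concentration not given here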
[5] = calcein-AM signal in unstimulated myeloma cells – cell-based, calcein-AM fluorescence, 48 h, PK04 Diversity Set, profiling panel (AID 1166); settings: RPMI8226 myeloma viability, higher = more signal;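 note: cells grown under basal conditions without added stimulus; test concentration not given here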
[6] = JC-1 mitochondrial signal, unstimulated HepG2 cells – cell-based, JC-1 fluorescence, 24 h, 100 nL compound, profiling panel (AID 1167); settings: HepG2 mitochondrial potential, higher = more signal; note: test concentration not given here
[7] = JC-1 mitochondrial signal, unstimulated adipocytes – cell-based, JC-1 fluorescence, 3T3-L1 adipocytes, 24 h, 100 nL compound, profiling panel (AID 1168); settings: JC-1 mitochondrial fluorescence, higher = more signal, called active from +8 up or from −8 down; note: test concentration not given here
[8] = JC-1 mitochondrial signal, unstimulated myeloma cells – cell-based, JC-1 fluorescence, RPMI8226, 24 h, 100 nL compound, profiling panel (AID 1169); settings: JC-1 mitochondrial potential fluorescence, higher = more signal; note: test concentration not given here
[9] = JC-1 mitochondrial signal, unstimulated MM1S myeloma – cell-based, JC-1 fluorescence, 24 h, 100 nL compound, profiling panel (AID 1170); settings: MM1S mitochondrial potential, higher = more signal; note: test concentration not given here
[10] = resazurin metabolic signal in A549 cells – cell-based, resazurin fluorescence, 24 h, PK04 Diversity Set, profiling panel (AID 1171); settings: A549 viability, higher = more signal, called active from +8 up or from −8 down; note: test concentration not given here
[11] = resazurin metabolic signal in HepG2 cells – cell-based, resazurin fluorescence, 24 h, PK04 Diversity Set, profiling panel (AID 1172); settings: HepG2 viability, higher = more signal; note: test concentration not given here
[12] = budding yeast growth changes without added modifier – OD600, strain BY4716, 24 h, basal condition, primary screen (AID 1173); settings: S. cerevisiae BY4716 growth, OD600, 24 h; higher = more signal, called active from +8 up or from −8 down
[13] = viability profiling in MM1S myeloma cells – cell-based, resazurin fluorescence, basal, 24 h, PK04 Diversity Set, profiling panel (AID 1174); settings: higher = more signal, called active from +8 up or from −8 down; note: test concentration not given here
[14] = molecular target: Dihydroorotate dehydrogenase (quinone), mitochondrial (Plasmodium falciparum (isolate 3D7)) (UniProt Q08210); assay: inhibition of P. falciparum DHODH – biochemical, C-terminal His tag, absorbance 600 nm, primary screen (AID 1175); settings: PfDHODH enzyme, DCIP absorbance 600 nm; higher = more signal, called active from +8 up or from −8 down;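 note: recombinant parasite enzyme with a five histidine tag at its C terminus; test concentration not given here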
[15] = inhibition of PAO1 biofilm formation – strain PAO1, LB-PBS medium, absorbance 600 nm, primary screen (AID 1176); note: test concentration not given here; settings: P. aeruginosa PAO1 growth/biofilm, A600, 12 h; higher = more signal
[16] = growth modulation of vineyard yeast isolate – strain RM11-1a, OD600, basal, 24 h, primary screen (AID 1177);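 note: cultures grown under basal conditions with no added stressor; test concentration not given here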; settings: S. cerevisiae RM11-1a growth, OD600, 24 h; higher = more signal, called active from +8 up or from −8 down
[17] = growth of efflux-deficient E. coli DRC39 – strain DRC39, OD650, 24 h, E. coli filamentation inducers, primary screen (AID 1178);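 note: growth measured as culture turbidity by optical density at 650 nm; test concentration not given here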; settings: E. coli DRC39 acrAB, higher = more signal, called active from +8 up or from −8 down
[18] = growth of efflux-deficient E. coli DRC39 – strain DRC39, OD650, 48 h, E. coli filamentation inducers, primary screen (AID 1179);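 note: screen aims at cell division blockers that make cells filament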; settings: E. coli DRC39 delta-acrAB growth, higher = more signal, called active from +8 up or from −8 down
[19] = viability profiling in RPMI8226 myeloma cells – cell-based, resazurin fluorescence, basal, 24 h, PK04 Diversity Set, profiling panel (AID 1180); settings: higher = more signal;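 note: RPMI8826 multiple myeloma cell line at 5000 cells per well; test concentration not given here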
[20] = molecular target: E3 ubiquitin-protein ligase XIAP (Homo sapiens) (UniProt P98170); assay: small molecules binding XIAP protein – biophysical, small-molecule microarray, fluorescence 635 nm, primary screen (AID 1181); settings: higher = more signal;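 note: score merges 667 nm emission and signal to noise over triplicate slides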
Sequence of E3 ubiquitin-protein ligase XIAP (Homo sapiens) (P98170 whole entry, looked up): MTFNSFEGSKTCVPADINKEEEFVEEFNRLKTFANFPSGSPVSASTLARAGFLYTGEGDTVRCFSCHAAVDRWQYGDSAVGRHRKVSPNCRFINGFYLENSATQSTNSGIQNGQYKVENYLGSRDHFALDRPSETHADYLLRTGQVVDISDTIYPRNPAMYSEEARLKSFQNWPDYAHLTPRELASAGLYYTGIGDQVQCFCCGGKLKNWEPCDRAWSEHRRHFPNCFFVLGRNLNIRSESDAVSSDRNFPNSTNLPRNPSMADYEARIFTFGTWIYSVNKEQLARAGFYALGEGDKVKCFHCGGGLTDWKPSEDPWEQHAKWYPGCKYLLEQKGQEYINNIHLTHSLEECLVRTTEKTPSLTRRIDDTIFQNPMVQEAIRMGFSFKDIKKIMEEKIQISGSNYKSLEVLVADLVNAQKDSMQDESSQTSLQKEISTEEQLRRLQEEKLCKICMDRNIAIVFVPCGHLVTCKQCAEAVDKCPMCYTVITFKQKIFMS

Sequence of Dihydroorotate dehydrogenase (quinone), mitochondrial (Plasmodium falciparum (isolate 3D7)) (Q08210 whole entry, looked up): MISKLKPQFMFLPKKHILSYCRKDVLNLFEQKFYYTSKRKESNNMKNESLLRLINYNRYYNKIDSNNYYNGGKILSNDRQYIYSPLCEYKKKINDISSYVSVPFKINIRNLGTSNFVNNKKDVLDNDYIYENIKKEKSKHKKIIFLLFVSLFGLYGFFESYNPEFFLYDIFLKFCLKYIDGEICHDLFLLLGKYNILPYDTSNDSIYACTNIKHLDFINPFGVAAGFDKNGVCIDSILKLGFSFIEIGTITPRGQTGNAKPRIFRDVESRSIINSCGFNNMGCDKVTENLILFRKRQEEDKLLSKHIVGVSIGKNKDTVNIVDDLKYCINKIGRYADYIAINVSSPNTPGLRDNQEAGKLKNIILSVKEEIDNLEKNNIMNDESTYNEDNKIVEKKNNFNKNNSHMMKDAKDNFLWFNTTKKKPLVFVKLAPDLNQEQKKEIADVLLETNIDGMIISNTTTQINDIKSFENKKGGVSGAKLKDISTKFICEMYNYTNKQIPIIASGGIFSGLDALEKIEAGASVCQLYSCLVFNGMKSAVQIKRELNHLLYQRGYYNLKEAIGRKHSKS

COC(=O)[C@@]1(Cc2ccc(OC)cc2)[C@H]2c3cc(C(=O)N(C)C)n(CCc4ccc(OC)c(Br)c4)c3C[C@H]2CN1C(=O)c1ccccc1
z-score [1]: -1.55 | z-score [2]: -1.08 | z-score [3]: -0.992 | z-score [4]: -1.6 | z-score [5]: -4.57 | z-score [6]: 2.92 | z-score [7]: -1.39 (inactive) | z-score [8]: -0.855 | z-score [9]: -2.23 | z-score [10]: -1.39 (inactive) | z-score [11]: -0.575 | z-score [12]: 1.36 (inactive) | z-score [13]: -2.09 (inactive) | composite z-score [14]: 0.125 (inactive) | z-score [15]: 1.22 (inactive) | z-score [16]: 0.961 (inactive) | z-score [17]: -0.307 (inactive) | z-score [18]: -0.025 (inactive) | z-score [19]: -3.63 | composite z-score [20]: -0.0848

Cc1cc(C)c(C(O)C2C=CC3C(=O)N(C)C(=O)C3N2N2CCCCC2)c(C)c1 (stereo not given)
z-score [1]: -0.905 | z-score [2]: -0.878 | z-score [3]: -0.863 | z-score [4]: -0.225 | z-score [5]: -1.11 | z-score [6]: -1.74 | z-score [7]: -0.721 (inactive) | z-score [8]: 0.935 | z-score [9]: 0.173 | z-score [10]: 0.406 (inactive) | z-score [11]: 0.0632 | z-score [12]: 0.361 (inactive) | z-score [13]: -1.09 (inactive) | composite z-score [14]: -0.416 (inactive) | z-score [15]: 0.875 (inactive) | z-score [16]: -0.136 (inactive) | z-score [17]: -0.894 (inactive) | z-score [18]: -0.435 (inactive) | z-score [19]: -1.02 | composite z-score [20]: 0.305

COC(=O)C[C@H]1O[C@]2(C(=O)N(Cc3ccccc3)c3ccc(I)cc32)[C@@H](C)[C@@H]1[Si](C)(C)c1ccc(OC)cc1
z-score [1]: -0.344 | z-score [2]: 1.02 | z-score [3]: 0.638 | z-score [4]: -0.077 | z-score [5]: -1.22 | z-score [6]: 2.66 | z-score [7]: -1.07 (inactive) | z-score [8]: -0.226 | z-score [9]: 0.211 | z-score [10]: -0.923 (inactive) | z-score [11]: -0.583 | z-score [12]: -2.01 (inactive) | z-score [13]: -0.146 (inactive) | composite z-score [14]: 0.94 (inactive) | z-score [15]: -0.435 (inactive) | z-score [16]: 0.765 (inactive) | z-score [17]: -0.493 (inactive) | z-score [18]: -0.598 (inactive) | z-score [19]: -0.196 | composite z-score [20]: -0.211

C=C(C(=O)CC[C@H](OC(=O)c1ccccc1-c1ccccc1C(=O)O)c1ccc(CO)o1)C(C)C
z-score [1]: -0.473 | z-score [2]: -0.284 | z-score [3]: -0.396 | z-score [4]: -0.263 | z-score [5]: 0.0025 | z-score [6]: -0.906 | z-score [7]: -0.244 (inactive) | z-score [8]: 0.374 | z-score [9]: 0.668 | z-score [10]: 0.529 (inactive) | z-score [11]: -0.256 | z-score [12]: 0.656 (inactive) | z-score [13]: 0.192 (inactive) | composite z-score [14]: -0.976 (inactive) | z-score [15]: 0.98 (inactive) | z-score [16]: 1.73 (inactive) | z-score [17]: 0.101 (inactive) | z-score [18]: 0.0357 (inactive) | z-score [19]: 0.951 | composite z-score [20]: -0.153

COc1cc(Cc2cc3c(c(CCc4ccccc4)n2)[Si](C(C)C)(C(C)C)OC3)cc(OC)c1OC
z-score [1]: 0.557 | z-score [2]: -1.22 | z-score [3]: -0.202 | z-score [4]: -2.17 | z-score [5]: -4.13 | z-score [6]: 0.756 | z-score [7]: -0.411 (inactive) | z-score [8]: -0.799 | z-score [9]: -0.234 | z-score [10]: 2.12 (inactive) | z-score [11]: 1.47 | z-score [12]: -0.0438 (inactive) | z-score [13]: 0.273 (inactive) | composite z-score [14]: -0.606 (inactive) | z-score [15]: 0.726 (inactive) | z-score [16]: 0.404 (inactive) | z-score [17]: -0.171 (inactive) | z-score [18]: 0.365 (inactive) | z-score [19]: 0.815 | composite z-score [20]: 0.107

Cc1ccc(S(=O)(=O)N2[C@@H](c3ccccc3)C(C(=O)O)=CC[C@H]2c2ccccc2)cc1
z-score [1]: -0.0225 | z-score [2]: -0.426 | z-score [3]: -0.335 | z-score [4]: -0.107 | z-score [5]: -1.25 | z-score [6]: -0.923 | z-score [7]: -0.17 (inactive) | z-score [8]: 0.621 | z-score [9]: 0.675 | z-score [10]: -1.08 (inactive) | z-score [11]: -1.18 | z-score [12]: 0.131 (inactive) | z-score [13]: -2.14 (inactive) | composite z-score [14]: 1.03 (inactive) | z-score [15]: -0.0727 (inactive) | z-score [16]: 0.256 (inactive) | z-score [17]: -0.992 (inactive) | z-score [18]: -1.25 (inactive) | z-score [19]: -1.8 | composite z-score [20]: 0.261

C[C@@H]1NC(=O)[C@H](Cc2ccccc2)NC(=O)[C@@]23C(=O)N[C@@H](Cc4ccccc4)C2[C@H](C)[C@@]2(C)O[C@H]2C3/C=C/C/C=C\CNC1=O (stereo not given in full)
z-score [1]: -0.0598 | z-score [2]: 0.523 | z-score [3]: -0.706 | z-score [4]: 0.0254 | z-score [5]: -1.65 | z-score [6]: -0.971 | z-score [7]: -0.206 (inactive) | z-score [8]: 0.814 | z-score [9]: 0.546 | z-score [10]: -0.207 (inactive) | z-score [11]: -0.51 | z-score [12]: -0.256 (inactive) | z-score [13]: -0.0224 (inactive) | composite z-score [14]: 0.398 (inactive) | z-score [15]: 0.236 (inactive) | z-score [16]: 0.657 (inactive) | z-score [17]: -0.593 (inactive) | z-score [18]: -0.514 (inactive) | z-score [19]: -0.0497 | composite z-score [20]: -0.119

CCOC(=O)C1=CC[C@@H](c2ccc(-c3ccc(OCc4ccccc4)cc3)c(OC)c2)N(S(=O)(=O)c2ccc(C)cc2)[C@H]1c1ccccc1
z-score [1]: -0.603 | z-score [2]: -0.416 | z-score [3]: 0.418 | z-score [4]: -1.23 | z-score [5]: -0.119 | z-score [6]: 4.16 | z-score [7]: 0.51 (inactive) | z-score [8]: -0.161 | z-score [9]: -1.54 | z-score [10]: 0.751 (inactive) | z-score [11]: 0.899 | z-score [12]: 0.0553 (inactive) | z-score [13]: 0.25 (inactive) | composite z-score [14]: 0.917 (inactive) | z-score [15]: 0.325 (inactive) | z-score [16]: -0.0764 (inactive) | z-score [17]: 0.263 (inactive) | z-score [18]: 1.3 (inactive) | z-score [19]: 0.894 | composite z-score [20]: -0.02

C#CCNC(/C=C/c1ccccc1)CO (stereo not given)
z-score [1]: -0.165 | z-score [2]: -0.239 | z-score [3]: -0.624 | z-score [4]: -0.295 | z-score [5]: -0.987 | z-score [6]: -1.02 | z-score [7]: 0.308 (inactive) | z-score [8]: 0.38 | z-score [9]: -0.323 | z-score [10]: 0.234 (inactive) | z-score [11]: -0.316 | z-score [12]: 0.668 (inactive) | z-score [13]: -0.498 (inactive) | composite z-score [14]: 0.657 (inactive) | z-score [15]: 0.449 (inactive) | z-score [16]: 1.62 (inactive) | z-score [17]: 0.238 (inactive) | z-score [18]: 0.188 (inactive) | z-score [19]: -0.153 | composite z-score [20]: 0.0338
